Experimental data from PubChem BioAssay (EPA / NIEHS).
Inconclusive results are not listed. Activity calls are given as the source filed them. The calls were made as follows, unless noted: active = hit-call score of the fitted dose curve at least 0.9, where 1 is the maximum; inconclusive = response in the unintended direction; inactive = score below 0.9.

Legend:
[1] = TOX21_p53_BLA_p2_viability: Viability Assessment in the Tox21 HCT-116 p53 Agonism Beta-lactamase Assay, Phase 2 (AID 2283591);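 also: actives lower the ATP signal meaning cytotoxicity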
In short: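 HCT116 p53-bla cells, 4000/well, dosed after 5 h plating (217-fold dilution of DMSO stocks) and incubated 16 h at 37C. Viability taken as cellular ATP by CellTiter-Glo luminescence after 30 min RT; signal loss marks cytotoxicity.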

[2] = target: Cellular tumor antigen p53 (Homo sapiens) (UniProt P04637); test: TOX21_p53_BLA_p2_ratio: Tox21 HCT-116 p53 Agonism Beta-lactamase Assay, Ratio, Phase 2 (AID 2283592)
In short: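 HCT-116 cells with p53-responsive beta-lactamase reporter, 4000 cells/well, preincubated 5 h, then compound in DMSO (217-fold dilution) for 16 h at 37C. CCF4-AM substrate 2 h at room temperature; 460/530 nm emission ratio fitted upward versus DMSO.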

[3] = TOX21_p53_BLA_p3_viability: Viability Assessment in the Tox21 HCT-116 p53 Agonism Beta-lactamase Assay, Phase 3 (AID 2283593)
In short: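 HCT116 cells, 4000/well, dosed 5 h after plating by pin transfer (217-fold dilution from DMSO stock) and incubated 16 h at 37C, 5% CO2. Viability read as ATP luminescence with CellTiter-Glo after 30 min at room temperature.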

[4] = target: Cellular tumor antigen p53 (Homo sapiens) (UniProt P04637); test: TOX21_p53_BLA_p3_ratio: Tox21 HCT-116 p53 Agonism Beta-lactamase Assay, Ratio, Phase 3 (AID 2283596)
In short: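 HCT116 p53-bla cells (4000/well) given compound in DMSO (217-fold dilution) after 5 h, incubated 16 h at 37C. CCF4-AM substrate 2 h at room temperature; 460/530 nm emission ratio, gain fitted against DMSO.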

[5] = TOX21_p53_BLA_p4_viability: Viability Assessment in the Tox21 HCT-116 p53 Agonism Beta-lactamase Assay, Phase 4 (AID 2283597);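 also: hits lower the luminescence signal meaning cytotoxicity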
In short: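 HCT-116 p53-bla cells, 4000/well, dosed after 5 h attachment and incubated 16 h at 37 °C, 5% CO2. Viability from CellTiter-Glo ATP luminescence after 30 min at room temperature, taken after the beta-lactamase read; loss of signal indicates cytotoxicity.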

[6] = target: Cellular tumor antigen p53 (Homo sapiens) (UniProt P04637); test: TOX21_p53_BLA_p5_ratio: Tox21 HCT-116 p53 Agonism Beta-lactamase Assay, Ratio, Phase 5 (AID 2283599)
In short: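 HCT-116 p53-bla cells (4000/well) plated 5 h, dosed with compound (217-fold DMSO dilution) for 16 h at 37 C; CCF4-AM substrate 2 h at room temperature. Activity is the 460/530 nm emission ratio (405 nm excitation), fitted in gain-of-signal direction versus DMSO.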

[7] = TOX21_p53_BLA_p5_viability: Viability Assessment in the Tox21 HCT-116 p53 Agonism Beta-lactamase Assay, Phase 5 (AID 2283600)
In short: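 HCT-116 p53 beta-lactamase reporter cells, 4000/well, were exposed to compound (pin transfer, 217-fold dilution) for 16 hours at 37C. Cellular ATP was read by CellTiter-Glo luminescence after 30 min at room temperature.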

[8] = target: Cellular tumor antigen p53 (Homo sapiens) (UniProt P04637); test: TOX21_p53_BLA_p4_ratio: Tox21 HCT-116 p53 Agonism Beta-lactamase Assay, Ratio, Phase 4 (AID 2283601)
In short: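 HCT-116 p53 beta-lactamase reporter cells (4000/well) preincubated 5 h, then compound (217-fold dilution of DMSO stock) for 16 h at 37C. CCF4-AM substrate added 2 h at room temperature; 460/530 nm emission ratio fitted upward versus DMSO.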

[9] = target: PGR (gene 5241) (UniProt P06401); test: TOX21_PR_BLA_Followup_Antagonist_ratio: Tox21 HEK293 Progesterone Receptor (PR) Antagonism Beta-lactamase Follow-Up Assay, Ratio (AID 2283934)
In short: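 PR-UAS-bla HEK293T cells, 3,000/well in 2% charcoal-stripped FBS, given compound plus 1nM R5020 agonist for 16 hr at 37C. Beta-lactamase FRET substrate 2 hours, ratio cleaved/uncleaved fluorescence; viability by CellTiter-Glo in same wells.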

[10] = TOX21_PR_BLA_Followup_Agonist_viability: Viability Assessment in the Tox21 HEK293 Progesterone Receptor (PR) Agonism Beta-lactamase Follow-Up Assay (AID 2283935);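 also: signal loss means lower viability so actives are cytotoxic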
In short: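 PR-UAS-bla HEK293T cells in 2% charcoal-stripped FBS medium, plated 6 hr before compound addition, exposed 16 hr at 37C. Viability read by CellTiter-Glo ATP luminescence after 30 min at room temperature, in the same wells as the beta-lactamase readout.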

[11] = TOX21_PR_BLA_Followup_Antagonist_viability: Viability Assessment in the Tox21 HEK293 Progesterone Receptor (PR) Antagonism Beta-lactamase Follow-Up Assay (AID 2283936);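 also: hits lower the luminescence signal meaning cytotoxicity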
In short: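 PR-UAS-bla HEK293T cells (3,000/well, 2% charcoal-stripped FBS) given compound plus R5020 agonist, 16 h at 37C. CellTiter-Glo added after bla read, 30 min at room temperature; luminescence loss indicates cytotoxicity.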

[12] = target: PGR (gene 5241) (UniProt P06401); test: TOX21_PR_LUC_Followup_Antagonist: Tox21 HEK293 Progesterone Receptor (PR) Antagonism Luciferase Follow-Up Assay (AID 2283938);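 also: curve fitted upward as signal gain over DMSO baseline despite antagonist label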
In short: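 HEK293-PR-A-luc cells, 3,000/well, preincubated 5 h at 37C before compound addition in DMSO; 16 h compound exposure at 37C. ONE-Glo luciferase luminescence read after 30 min at room temperature, fitted relative to DMSO baseline.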

[13] = TOX21_PR_LUC_Followup_Antagonist_viability: Viability Assessment in the Tox21 HEK293 Progesterone Receptor (PR) Antagonism Luciferase Follow-Up Assay (AID 2283940)
In short: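 HEK293-PR-A-luc cells kept in charcoal-stripped FBS medium were plated 5 h before compound addition, then exposed 16 h at 37C; viability read as cellular ATP by luciferase luminescence, loss of signal indicating cytotoxicity.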

[14] = TOX21_PR_LUC_Followup_Agonist_viability: Viability Assessment in the Tox21 HEK293 Progesterone Receptor (PR) Agonism Luciferase Follow-Up Assay (AID 2283941);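 also: loss of signal means cytotoxicity so actives lower viability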
In short: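 HEK293-PR-A-luc cells, kept in 10% charcoal-stripped FBS medium, were treated with compounds for 16 h at 37C. Viability read as cellular ATP by luciferase-coupled luminescence; loss of signal indicates cytotoxicity.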

[15] = tested on: Thyroperoxidase (TPO), gene 54314; test: CCTE_Simmons_AUR_rTPO: CCTE's Amplex UltraRed Assay for Thyroperoxidase (TPO) Inhibition, Simmons Lab (AID 2283662);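 also: potency for loss of signal meaning inhibition of peroxidase activity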
In short: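 Rat thyroid microsomes (5 ug protein) with 25 uM Amplex UltraRed and 300 uM H2O2 in 200 mM phosphate buffer, 30 min at 37C in dark; fluorescence 544/590 nm. Eight concentrations, 5 nM–87.5 uM final, 0.5% DMSO, triplicate biological replicates.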

[16] = CCTE_Simmons_CellTiterGLO_HEK293T: Viability Assessment in CCTE's Assays for Thyroperoxidase (TPO) Inhibition, Simmons Lab (AID 2283665);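 also: cells exposed to compound for 24 h before readout; actives reduce ATP signal below DMSO vehicle meaning cytotoxicity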
In short: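 HEK293T cells in DMEM with 1% FBS, dosed 24 h at 37C with 8 concentrations, 5 nM–87.5 uM final, 0.5% DMSO. ATP measured by CellTiter Glo luminescence; loss of signal vs DMSO, three biological replicates.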

[17] = tested on: Brachyury (BRA) Protein Expression, Deisenroth Lab, TBXT (gene 6862); test: CCTE_Deisenroth_DEVTOX-GLR_legacy_Bra: (Legacy) CCTE's DevTox GLR-Endo Assay Evaluation of Brachyury (BRA) Protein Expression, Deisenroth Lab (AID 2284329; active = hit-call score of the fitted dose curve at least 0.9, where 1 is the maximum; inactive = score below 0.9)
In short: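 RUES2-GLR human pluripotent cells are differentiated for 48 h and receive two chemical exposures 24 h apart, at 10 concentrations from 1 nM to 200 uM. Cells are fixed, nuclei stained and imaged. Bra+ cells are those with mean Bra intensity over 5x BMAD above the pluripotent control median, expressed as a percentage of cell count, after subtracting the 0.2% DMSO control median.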

[18] = CCTE_Deisenroth_DEVTOX-GLR_legacy_CellCount: (Legacy) Viability Assessment in CCTE's DevTox GLR-Endo Assay, Deisenroth Lab (AID 2284331; active = hit-call score of the fitted dose curve at least 0.9, where 1 is the maximum; inactive = score below 0.9); settings: actives raise or lower the signal
In short: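 Human pluripotent RUES2-GLR cells differentiated 48 h with two 24-h-interval exposures, 10-point 1 nM–200 uM series, 0.2% DMSO. Fixed nuclei counted by high-content imaging (5 fields/well); bidirectional fit vs DMSO, n≥4.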

[19] = tested on: SRY-box transcription factor 2 (SOX2) Protein Expression, Deisenroth Lab, SOX2 (gene 6657); test: CCTE_Deisenroth_DEVTOX-GLR_legacy_Sox2: (Legacy) CCTE's DevTox GLR-Endo Assay Evaluation of SRY-box transcription factor 2 (SOX2) Protein Expression, Deisenroth Lab (AID 2284346; active = hit-call score of the fitted dose curve at least 0.9, where 1 is the maximum; inactive = score below 0.9)
In short: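 RUES2-GLR human pluripotent cells were differentiated for 48 h with two chemical doses 24 h apart, over 1 nM-200 uM. Sox2+ cells were those above 5x BMAD of the endoderm-control median; percent Sox2+ minus the 0.2% DMSO median was used, from n=4 replicates.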

[20] = tested on: SRY-box transcription factor 2 (SOX2) Protein Expression, Deisenroth Lab, SOX2 (gene 6657); test: CCTE_Deisenroth_DEVTOX-GLR_Endo_SOX2: CCTE's DevTox GLR-Endo Assay Evaluation of SRY-box transcription factor 2 (SOX2) Protein Expression, Deisenroth Lab (AID 2284412)
In short: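 RUES2-GLR human pluripotent cells were seeded 24 h, then differentiated 48 h with two chemical exposures 24 h apart. Cells were fixed, nuclei stained and imaged by high-content microscopy. Endpoint is %SOX2+ cells over cell count, minus 0.2% DMSO control; 10-point series 1 nM–200 uM.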

[21] = tested on: SRY-box transcription factor 17 (SOX17) Protein Expression, Deisenroth Lab, SOX17 (gene 64321); test: CCTE_Deisenroth_DEVTOX-GLR_Endo_SOX17: CCTE's DevTox GLR-Endo Assay Evaluation of SRY-box transcription factor 17 (SOX17) Protein Expression, Deisenroth Lab (AID 2284413; active = hit-call score of the fitted dose curve at least 0.9, where 1 is the maximum; inactive = score below 0.9)
In short: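 RUES2-GLR human pluripotent cells were differentiated toward endoderm for 48 h and received two compound doses 24 h apart (1 nM - 200 uM, 10 points). High-content imaging of fixed cells gave the percent SOX17+ cells per cell count, expressed as percent change versus 0.2% DMSO.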

[22] = tested on: Brachyury (BRA) Protein Expression, TBXT (gene 6862); test: CCTE_Deisenroth_DEVTOX-GLR_Endo_BRA: CCTE's DevTox GLR-Endo Assay Evaluation of Brachyury (BRA) Protein Expression, Deisenroth Lab (AID 2284417; active = hit-call score of the fitted dose curve at least 0.9, where 1 is the maximum; inactive = score below 0.9)
In short: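 RUES2-GLR pluripotent cells differentiated 48 h with two chemical exposures 24 h apart, 10-point range 1 nM - 200 uM. Percentage of BRA+ cells per total count by high-content imaging, minus 0.2% DMSO control.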

[23] = tested on: SRY-box transcription factor 17 (SOX17) Protein Expression, Deisenroth Lab, SOX17 (gene 64321); test: CCTE_Deisenroth_DEVTOX-GLR_Pluri_SOX17: CCTE's DevTox GLR-Pluri Assay Evaluation of SRY-box transcription factor 17 (SOX17) Protein Expression, Deisenroth Lab (AID 2284427)
In short: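 RUES2-GLR pluripotent cells were induced toward endoderm over 48 h and received two compound doses 24 h apart, in a 10-point series from 1 nM to 200 uM. The percentage of SOX17+ cells among total cells was measured by high-content imaging and reported minus the 0.2% DMSO control.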

[24] = tested on: SRY-box transcription factor 2 (SOX2) Protein Expression, Deisenroth Lab, SOX2 (gene 6657); test: CCTE_Deisenroth_DEVTOX-GLR_Pluri_SOX2: CCTE's DevTox GLR-Pluri Assay Evaluation of SRY-box transcription factor 2 (SOX2) Protein Expression, Deisenroth Lab (AID 2284428; active = hit-call score of the fitted dose curve at least 0.9, where 1 is the maximum; inactive = score below 0.9)
In short: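 RUES2-GLR human pluripotent cells, two exposures 24 h apart over 48 h differentiation; 10-point series 1 nM - 200 uM. High-content imaging gives SOX2+ cells divided by cell count, reported as percent change versus 0.2% DMSO.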

[25] = CCTE_Deisenroth_DEVTOX-GLR_Pluri_CellCount: Viability Assessment in CCTE's DevTox GLR-Pluri Assay Evaluation of Total Cell Counts, Deisenroth Lab (AID 2284430; active = hit-call score of the fitted dose curve at least 0.9, where 1 is the maximum; inactive = score below 0.9)
In short: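 RUES2-GLR human pluripotent cells, seeded 24 h, then differentiated 48 h with two chemical exposures 24 h apart; 10-point series 1 nM - 200 uM. Fixed, nuclear-stained, imaged (5 fields/well); nuclei count as % change vs 0.2% DMSO.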

Measured: AC50

Sequence of Cellular tumor antigen p53 (Homo sapiens) (P04637 whole entry, looked up): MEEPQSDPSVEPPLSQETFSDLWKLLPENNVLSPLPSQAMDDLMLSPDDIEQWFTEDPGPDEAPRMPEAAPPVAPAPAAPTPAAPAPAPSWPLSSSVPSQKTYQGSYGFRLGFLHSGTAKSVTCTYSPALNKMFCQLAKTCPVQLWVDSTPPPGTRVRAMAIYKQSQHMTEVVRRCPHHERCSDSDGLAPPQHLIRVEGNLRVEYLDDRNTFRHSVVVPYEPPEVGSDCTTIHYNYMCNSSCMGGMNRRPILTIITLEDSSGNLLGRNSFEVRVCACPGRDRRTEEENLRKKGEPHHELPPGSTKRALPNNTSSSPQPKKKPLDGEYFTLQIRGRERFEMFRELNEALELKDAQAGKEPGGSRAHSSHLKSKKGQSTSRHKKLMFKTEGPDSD
Sequence of PGR (gene 5241) (P06401 whole entry, looked up): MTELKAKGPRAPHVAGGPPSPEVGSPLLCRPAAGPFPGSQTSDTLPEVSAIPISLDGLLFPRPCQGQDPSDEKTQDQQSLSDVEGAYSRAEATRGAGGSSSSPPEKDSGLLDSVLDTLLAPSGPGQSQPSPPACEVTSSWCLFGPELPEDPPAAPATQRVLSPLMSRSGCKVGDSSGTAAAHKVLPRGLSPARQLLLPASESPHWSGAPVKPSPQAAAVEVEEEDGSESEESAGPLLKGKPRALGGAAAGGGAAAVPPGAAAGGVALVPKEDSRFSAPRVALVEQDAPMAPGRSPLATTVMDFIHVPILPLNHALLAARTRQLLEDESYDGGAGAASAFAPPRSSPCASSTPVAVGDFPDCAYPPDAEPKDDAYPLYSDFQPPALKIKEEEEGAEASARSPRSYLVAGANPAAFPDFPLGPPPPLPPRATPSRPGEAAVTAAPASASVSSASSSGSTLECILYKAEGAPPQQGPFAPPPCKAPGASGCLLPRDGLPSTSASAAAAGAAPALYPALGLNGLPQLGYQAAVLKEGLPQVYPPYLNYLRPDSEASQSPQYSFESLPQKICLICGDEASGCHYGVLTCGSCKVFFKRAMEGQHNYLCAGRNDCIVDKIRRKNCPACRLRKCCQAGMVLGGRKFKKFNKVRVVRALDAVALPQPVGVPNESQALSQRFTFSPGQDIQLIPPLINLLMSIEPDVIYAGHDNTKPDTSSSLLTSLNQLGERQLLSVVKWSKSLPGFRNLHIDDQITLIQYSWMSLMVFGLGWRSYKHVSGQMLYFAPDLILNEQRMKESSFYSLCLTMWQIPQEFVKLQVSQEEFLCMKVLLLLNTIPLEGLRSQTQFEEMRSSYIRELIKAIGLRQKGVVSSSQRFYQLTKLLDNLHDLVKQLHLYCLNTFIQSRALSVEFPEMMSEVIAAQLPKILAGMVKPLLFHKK

CCCCCCCC/C=C\CCCCCCCC(=O)NCc1ccc(O)c(OC)c1
active: [3] 41.5 µM
inactive: [1] | [2] | [4] | [5] | [6] | [7] | [8]

COCCOC(=O)C1=C(C)NC(C)=C(C(=O)OC/C=C/c2ccccc2)C1c1cccc([N+](=O)[O-])c1 (centres undefined)
inactive: [1] | [2] | [3] | [4] | [5] | [6] | [7] | [8] | [10] | [11] | [13] | [14]
active: [9] 6.12 µM | [12] 7.18 µM

CC(=O)Oc1ccc(C2(c3ccc(OC(C)=O)cc3)Oc3ccccc3NC2=O)cc1
inactive: [1] | [3] | [4] | [5] | [7] | [8]
active: [2] 2.17 µM | [6] 6.63 µM

CCN(CC)CCNC(=O)c1c(C)[nH]c(/C=C2\C(=O)Nc3ccc(F)cc32)c1C
active: [5] 17.7 µM | [8] 37.1 µM | [15] 8.81 µM | [16] 12.8 µM | [17] 6.88 µM | [18] 1.63 µM | [19] 0.621 µM | [20] 2.5 µM | [21] 0.616 µM | [22] 0.826 µM | [23] 1.46 µM | [24] 0.432 µM | [25] 1.23 µM
inactive: [1] | [2] | [3] | [4] | [6] | [7]
